# Hit rate of the full screen: of about 310,000 compounds, about 14,000 (4.5%) showed an effect of 50% or more. The effect is printed as a negative number. This is one part of a sample in which strong results are shown more often than they occur.
# Biological target: human ether-à-go-go-related gene (hERG) potassium channel (human, UniProt Q12809)
# Assay: primary screen, population patch clamp on CHO cells stably expressing hERG; higher = less effect of the substance
# 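Also: peak tail current of the secondary pulse compared with the same well before compound.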
# human ether-à-go-go-related gene (hERG) potassium channel, sequence (Q12809 whole entry, looked up): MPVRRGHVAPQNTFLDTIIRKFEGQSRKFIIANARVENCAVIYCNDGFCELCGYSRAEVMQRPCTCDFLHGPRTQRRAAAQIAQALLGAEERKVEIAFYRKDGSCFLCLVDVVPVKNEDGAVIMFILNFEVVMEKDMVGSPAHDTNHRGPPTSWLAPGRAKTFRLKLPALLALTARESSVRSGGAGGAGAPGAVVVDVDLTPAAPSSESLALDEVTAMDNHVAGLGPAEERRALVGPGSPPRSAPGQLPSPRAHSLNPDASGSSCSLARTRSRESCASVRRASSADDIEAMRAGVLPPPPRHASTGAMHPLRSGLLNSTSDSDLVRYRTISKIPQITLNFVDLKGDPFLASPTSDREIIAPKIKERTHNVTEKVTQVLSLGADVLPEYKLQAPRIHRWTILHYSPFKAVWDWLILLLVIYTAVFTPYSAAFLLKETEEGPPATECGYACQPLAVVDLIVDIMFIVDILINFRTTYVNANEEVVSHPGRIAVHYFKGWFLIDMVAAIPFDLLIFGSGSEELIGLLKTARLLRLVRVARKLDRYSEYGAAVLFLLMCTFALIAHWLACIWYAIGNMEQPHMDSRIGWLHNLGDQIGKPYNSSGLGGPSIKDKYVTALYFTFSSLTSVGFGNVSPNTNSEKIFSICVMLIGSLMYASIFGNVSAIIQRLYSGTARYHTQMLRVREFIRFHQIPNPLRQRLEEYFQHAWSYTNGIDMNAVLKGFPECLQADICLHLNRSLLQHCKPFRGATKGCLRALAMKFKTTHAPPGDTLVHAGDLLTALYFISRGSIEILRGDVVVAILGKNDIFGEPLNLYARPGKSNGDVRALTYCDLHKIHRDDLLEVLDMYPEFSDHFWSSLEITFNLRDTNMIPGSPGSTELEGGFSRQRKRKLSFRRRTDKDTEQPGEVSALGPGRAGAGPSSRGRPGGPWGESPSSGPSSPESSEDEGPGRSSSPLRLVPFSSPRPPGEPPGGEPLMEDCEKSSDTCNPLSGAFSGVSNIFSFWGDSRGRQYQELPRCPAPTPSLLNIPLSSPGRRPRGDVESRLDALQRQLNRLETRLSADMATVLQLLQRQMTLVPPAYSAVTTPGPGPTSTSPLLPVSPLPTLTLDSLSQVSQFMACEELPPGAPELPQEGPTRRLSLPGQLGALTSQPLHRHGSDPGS
row,SMILES,"hERG current change (%, negative = inhibition) at 10uM [%]"
1,c1cc2c3c(cccc3c1)C(N1CCOCC1)=N2,-31
2,COc1cccc(OC)c1C(=O)NC(C)CCc1ccccc1 (stereo not shown),-19.1
3,Cc1cc(C(=O)CSc2ncn[nH]2)c(C)n1-c1cccc(S(=O)(=O)N2CCOCC2)c1,-28.5
4,CCN1CCN(c2ccc(S(=O)(=O)N3CCCCC3)cc2NC(=O)/C=C/c2cccc(OC)c2OC)CC1,-18.9
5,CC(C)c1cc(C(=O)O)n[nH]1,20.3
6,CN(CCc1ccccn1)C(=S)Nc1ccc(Cl)c(Cl)c1,-3.59
7,O=C(NCCCN1CCc2ccccc2C1)C1CCN(S(=O)(=O)N2CCC3(CC2)OCCO3)CC1,-12.4
8,CSc1cccc(CN2CCCC(CO)(Cc3cccc(Cl)c3)C2)c1 (stereo not shown),-29
9,O=C(NO)c1ccccc1C(F)(F)F,15.4
10,O=C(c1cnn2c1NC(c1ccc(Br)cc1)CC2C(F)(F)F)N1CCN2CCCC2C1 (stereo not shown),-63.5
11,CCn1c(-c2c(Cl)c(C)nn2C)n[nH]c1=S,10.9
12,COc1cc(/C=C2\OC(=O)c3c(OC)cccc32)ccc1O,15.6
13,O=C(NCc1cccnc1)/C(=C/c1ccc(-c2cccc(Cl)c2)o1)S(=O)(=O)c1ccccc1,-26.2
14,COC(=O)C1=C(N)Oc2cc(C)n(CC3CCCO3)c(=O)c2C1c1ccc(Cl)c(Cl)c1 (stereo not shown),3.95
15,CCOc1ccc(S(=O)(=O)N2CCN(Cc3ccccc3)CC2)cc1,1.61
16,N#C/C(=C\c1ccc(C#N)cc1)C(=O)c1ccccc1,10.7
17,O=C(c1ccc(S(=O)(=O)Nc2ccccc2F)cc1)N1CCCCCC1,2.93
18,O=C(CCN1CCOCC1)Nc1c(-c2ccccc2)c2cc(Br)ccc2[nH]c1=O,-11.9
19,CC(=O)Nc1ccc(NC(=O)C2CCCN(C(=O)c3ccc(Cl)cc3)C2)cc1 (stereo not shown),6.47
20,CC(C)(C)OC(=O)NCCCC1=CC2=CC(=O)C(C)(OC(=O)c3ccco3)C(=O)C2=CO1 (stereo not shown),5.99
21,N#Cc1ccc(Sc2ccccn2)c([N+](=O)[O-])c1,-61.5
22,C(=N\Nc1nc(N2CCOCC2)nc(N2CCOCC2)n1)/c1ccco1,30.2
23,COc1cc(/C=N/NC(=O)CN2CCCCC2)ccc1OCc1ccccc1,-64.1
24,COc1ccc(NC(=O)CSc2nnc(-c3ccoc3C)n2CC2CCCO2)cc1 (stereo not shown),-5.04
25,CCOC(=O)C1(CCOc2ccccc2)CCN(Cc2cccc(OC)c2)CC1,-76.1
26,C=CCn1c2ccccc2c2nnc(SCCN3CCCCC3)nc21,-46.4
27,CCc1nnc(NC(=O)CSc2nnc(COc3ccccc3C)o2)s1,15.2
28,O=S(=O)(c1ccc(N2CCN(Cc3ccc4c(c3)OCO4)CC2)nc1)N1CCOCC1,-32.1

row,SMILES,"hERG current change (%, negative = inhibition) at 10uM [%]"
1,COc1nc(NCCN2CCOCC2)nc(Nc2ccccc2)n1,-50.5
2,OCC1(Cc2cccc(Cl)c2)CCCN(Cc2cnn(-c3ccccc3)c2)C1 (stereo not shown),-54.7
3,Br.CC1CC(C)CN(CC(=O)c2ccc(OC(F)F)cc2)C1 (stereo not shown),-91.5
4,O=C(NC1CCCCC1)c1ccc(S(=O)(=O)N2CCCCC2)cc1,-6.43
5,CCOC(=O)c1sc(NC(=O)CSc2nnc(Cc3ccccc3)o2)c(C(=O)OCC)c1C,9.46
6,CCOc1cc(CNCCO)c(Cl)cc1OCC(=O)NCCc1ccccc1,-6.82
7,COc1ccc2c(COC(=O)CNS(=O)(=O)c3ccc(C)c(C)c3)cc(=O)oc2c1,-57.7
8,O=C(Cn1c(-c2ccccc2)noc1=O)NCc1ccccc1,6.47
9,CCCCc1cc(=O)oc2c(CN3CCCC3)c(O)c(Cl)cc12,-20.9
10,CCSc1nc2c(c(=O)[nH]c(=O)n2C)n1C/C=C(/C)Cl,-17.2
11,CC(C)C(c1nnnn1Cc1cccs1)N1CCN(C(=O)c2ccco2)CC1 (stereo not shown),-31.6
12,COc1ccc(Cl)cc1NC(=O)C(C)N1CCN(c2ccccn2)CC1 (stereo not shown),-18.3
13,O=C(NCCCN1CCCC1=O)[C@H](CSCc1ccccc1)N1Cc2ccccc2C1=O,1.78
14,CCc1ccc(-c2nn[nH]n2)cc1,4.61
15,CNC(=O)c1cc(S(=O)(=O)Nc2ccc3c(c2)OCO3)ccc1C,4.42
16,Cc1nc([N+](=O)[O-])c(SCC(N)=O)n1Cc1ccccc1,27.8
17,CC(NC(=O)c1cc([N+](=O)[O-])cc([N+](=O)[O-])c1)C1CC2CCC1C2 (stereo not shown),-7.55
18,O=C(Nc1nnc(-c2ccc(Br)cc2)o1)c1cccc(N2C(=O)CCC2=O)c1,13.4
19,COc1cc(Cl)ccc1OCc1cc(C(=O)N2C[C@]3(C)C[C@H]2CC(C)(C)C3)no1,-8.91
20,CN1c2ccccc2Oc2nnc(Cl)cc21,-5.87
21,CCOc1ccc(S(=O)(=O)N2CCOCC2)cc1NC(=O)CSCC(=O)Nc1cccc(C)c1,-11.4
22,CC(=O)N(C)c1ccc(N2CCOCC2)c2c1C(=O)c1ccccc1C2=O,-0.974
23,CCOc1cccc(=O)c2c(C)n(C)c(C)c12,-4.1
24,COc1ccc(-n2nc(C(=O)N3CCN(Cc4ccc5c(c4)OCO5)CC3)c3ccccc3c2=O)cc1,-4.87
25,COc1ccc(C2NC(=O)NC(C)=C2C(=O)OCC2CCCCC2)cc1OC (stereo not shown),-2.11
26,O=C(Nc1ccc(Nc2ccncc2)cc1)c1ccc([N+](=O)[O-])cc1,-59.5
27,O=C1OC(N2CCN(C/C=C/c3ccccc3)CC2)c2ccccc21 (stereo not shown),9.57
